Pf Dd2 inh: inhibitors of Plasmodium falciparum Dd2 growth. Potency, µM (top dose mostly 28.9 µM), inactives show at the top dose activity, negative = inhibition, most hits filed as inhibitors. 4.3% of 120,000 active. P. falciparum Dd2 growth, SYBR Green, 72 h; active = well fitted inhibition curve with a large enough effect;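 note: plate controls were DMSO vehicle for no effect and reference drug for full effect; nearly all actives have a fitted effect of over 65% in size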
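Readout: SYBR Green fluorescence, 485 nm excitation, 535 nm emission, after ~16 h lysis at 37C. Before that, Dd2-infected red cells (2.5% hematocrit) grew 72 h with compound, 29 uM top final concentration.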
* marks the source's active call; other numbers are inactive results; i = inactive; [ ] = dose if it differs, or a comment. The entries come from a sample that favours hits as a whole. Potency is the fitted concentration of half-maximal effect.

SMILES	Pf Dd2 inh
O=C(NCCCN1CCCC1=O)c1cn2ccnc(-c3ccc(F)cc3)c2n1	-13.8%
O=C(NC1C[C@H]2CC[C@@H](C1)N2C(=O)COc1ccc(Cl)cc1)c1ccncc1 (some centres not stated)	-14.9%
CNC(=O)[C@@H]1C[C@H](Oc2ccccc2)CN1C(=O)c1cnccn1	1.9%
COc1ccccc1OCCNC(=O)C1CC(=O)N(c2n[nH]c3cccc(F)c23)C1 (configuration not stated)	1.1%
Cc1ccc(C2c3cc(OCc4nc(C(=O)NC(C)C)co4)ccc3CCN2C(=O)C2CC2)cc1 (configuration not stated)	-15.8%
COc1cc(/C=C(\C#N)c2nc3ccc(C)cc3[nH]2)ccc1OCc1ccc(C)cc1	2.82µM*
CCCN1CCN(c2cc3c(cc2F)c(=O)c(S(=O)(=O)c2ccc(Cl)cc2)cn3C)CC1	10µM*
COc1ccc(-c2noc(N3CCC(C(=O)N4CCN(c5cccc(C)c5C)CC4)CC3)n2)cc1	32.4%
Cc1ccc(C)c(-c2cc3c(=O)n(CCNC(=O)c4ccc5c(c4)OCO5)ccn3n2)c1	i
O=C1CC(c2ccccc2)N(C(=O)CNC(=O)c2ccoc2)CCCCCCN1 (configuration not stated)	-24.9%
COc1ccc(C)cc1Nc1c2c(nc3ccccc13)CCC2	12.6µM*
c1coc(CNC2(Cc3cc(CN4CCOCC4)on3)COC2)c1	14.5%[44.1 µM]
CCN1c2cc(C(=O)Nc3ccc(C(F)(F)F)cc3)ccc2C(=O)N2CCCC21 (configuration not stated)	-21.2%
COc1ccc(C(CNC(=O)c2ccc(F)cc2)N2CCCC2)cc1 (configuration not stated)	-3.7%
Cc1nn(C)c(C)c1CCCN(C)C(=O)C1N(C(C)C)C(=O)C12CCCCC2 (configuration not stated)	14.7%
Cc1nc(NCCNS(C)(=O)=O)cc(C2CC(O)C2)n1 (configuration not stated)	i
CCCNc1cc(N2CCC(CCC(=O)Nc3cccc(C)c3)CC2)ncn1	i
Cc1ccc(S(=O)(=O)N2CCC(n3cnnc3C(C)C)CC2)cc1F	i
CCCCNC(=O)CC(c1cccc2c1OCO2)c1c[nH]c2c(CC)cccc12 (configuration not stated)	10µM*
COc1ccc(C(=O)NC2CCN(c3ccc(=O)n(C)n3)CC2)c(OC)n1	-23.4%
Cc1nn(C)cc1C(=O)NCCn1c(C)cnc1C1CCC1	-18.9%
COC(=O)[C@@H]1Cc2nc[nH]c2CN1Cc1cc2ccccc2o1	-19.9%[44.1 µM]
CN1CCN(CCCNC(=O)c2cnn(-c3ccccc3)c2C2CCN(C(=O)OC(C)(C)C)CC2)CC1	i
CCOC(=O)N1CCc2c(sc3c2c(=O)n(Cc2ccccc2)c(=O)n3Cc2cccc(Cl)c2)C1	11.2µM*
CC(=O)c1cc(C(=O)NCc2c(C)ncc3c2CCNC3)[nH]n1	19.6%
SMILES	Pf Dd2 inh
Cn1ccc(C(=O)N2CC3ON=C(C(=O)NCc4ccc(F)cc4)C3C2)n1 (configuration not stated)	4.9%
CCOCc1nc(C2CCCN2S(=O)(=O)c2cccnc2)no1 (configuration not stated)	-6.5%
CS(=O)(=O)N1CCCC1c1noc(CCC(=O)NCC2CC2)n1 (configuration not stated)	-6.7%
CCc1ccccc1NC(=O)Cn1c(N(C)Cc2ccccc2)nc(C)cc1=O	-7.7%
COc1ccc(-c2cc(N3CCC(NC(=O)c4ccc(C)cc4)C3)n[nH]2)cc1 (configuration not stated)	11.2µM*
CN(C)C[C@@H]1CN(S(C)(=O)=O)C[C@H]1NC(=O)CC1=CCCCC1	-15.9%
COc1cc(=O)n2c(c1C(=O)Nc1ccc(C)cc1)CCCC2	i
CCOC(=O)c1ccc(NC(=O)Cc2noc3ccc(C)cc23)cc1	-5.0%
CCN(CC)CC[C@H]1CN(C(=O)C2CC2)CC[C@H]1CC(=O)O	58.3%[44.1 µM]
O=C(NC1C[C@H]2CC[C@@H](C1)N2C(=O)c1ccoc1)c1ccncc1 (some centres not stated)	4.5%
Cc1nc(C2CCCN(C(=O)Cc3ccc(S(C)(=O)=O)cc3)C2)n[nH]1 (configuration not stated)	19.8%
COc1cccc(C(=O)N2CCC(N3C[C@H](O)C[C@H]3C(=O)N3CCN(c4ncccn4)CC3)CC2)c1	-4.1%
Cc1ccc(NC(=O)CSc2nc(C)c(Cc3ccccc3)c(=O)[nH]2)cc1C	-25.4%
Clc1ccccc1C1Cn2cnc(-c3nc(-c4cccnc4)no3)c2CO1 (configuration not stated)	4.47µM*
COc1ccc(Cl)cc1S(=O)(=O)N1CCC(n2cnnc2C)CC1	-25.6%
COc1ccccc1-c1noc(CCC(=O)N2CC[C@@](C)(O)[C@@H](O)C2)n1	-3.5%
COc1ccc(Nc2cc(C(=O)NCCCN(C)Cc3ccccc3)c3ccccc3n2)c(OC)c1	17.0%
O=C(NCc1cccs1)c1nc(-c2cccnc2)c2ccccn12	-7.2%
Cn1cccc1C(=O)N1C[C@@H](NC(=O)NC2CCCCC2)C[C@H]1C(=O)N[C@H](Cc1c[nH]c2ccccc12)C(N)=O	i
COc1cccc([C@@H]2CN(C(=O)c3ccc(CO)o3)C[C@H]2C(=O)O)c1	1.1%
NCc1ccc(-c2nc(C3CCOC3)nn2Cc2ccccc2)cc1 (configuration not stated)	4.47µM*
CCCS(=O)(=O)c1ncc(Cl)c(C(=O)N(Cc2ccccc2)Cc2ccco2)n1	7.8%
Cc1ccc(C(=O)N2C[C@@H](CO)[C@H](c3ccccn3)C2)c(=O)[nH]1	29.6%
COCCN1CC(CO)C2(CCN(C(=O)CN3CCOCC3)CC2)C1 (configuration not stated)	19.5%
O=C(Nc1ccc2oc(-c3ccccc3)nc2c1)c1ccc2ccccc2c1	17.6%
SMILES	Pf Dd2 inh
CC(C)C[C@@H]1N[C@H](C(=O)NCC2CC2)Cc2cn(Cc3ccccn3)c3cccc1c23	-23.4%[44.1 µM]
COc1ccc2nc(C[C@@H]3C[C@@H](C(C)C)[C@H](CNC(=O)COCC(=O)O)C=C3C)[nH]c2c1	-16.2%[44.1 µM]
O=C1NC2(CCN(Cc3ccsc3)CC2)Oc2ccccc21	-22.7%[44.1 µM]
O=C(NCCn1cccc1-c1nc(-c2ccc3c(c2)OCO3)no1)c1ccc2c(c1)OCO2	12.6µM*
COc1ccc(-n2nc(C(=O)NCCc3ccc(OC)c(OC)c3)c3c4ccccc4n(C)c3c2=O)cc1	3.16µM*
CC(C)N1CCC(CC(=O)N2CCn3nc(Cc4ccccc4)cc3C2)CC1	10µM*
O=C(Nc1ccc(O)c(-c2nc3ccccc3o2)c1)c1ccc(Br)cc1	2.82µM*
COc1cccc(C(=O)N2CCC(N3C[C@H](O)C[C@H]3C(=O)NC3CC3)CC2)c1	-16.5%
O=C(NC1CCCC1)c1ccc(OC2CCN(CCCC(F)(F)F)CC2)c(Cl)c1	1.41µM*
Cc1ccc(-n2nc(C)c3c(C)c(CCC(=O)NCc4cccc(Cl)c4)c(C)nc32)cc1C	-6.4%
CC1CCC(NC(=O)C2CCN(C(=O)c3ncn4c3COC(c3ccccc3)C4)CC2)CC1 (configuration not stated)	-19.8%
CC1(C(=O)Nc2ccc(F)cc2)CN(Cc2ccccc2)Cc2ccc(N3CCOCC3)nc21 (configuration not stated)	6.31µM*
Cc1ncc(CO)c(CN2CCCC23Cc2ccccc2CNC3=O)c1O (configuration not stated)	0.2%
COc1ccc(-c2noc(C(=O)O)c2[C@@H](C)NS(=O)(=O)CC(C)C)cc1	-2.7%[44.1 µM]
COc1ccc(CC(=O)Nc2sc3c(c2C(=O)Nc2ccccc2)CCCCC3)cc1	0.0%
COC(=O)c1ccc2nc(C[C@@H]3C[C@@H](C(C)C)[C@H](CN)C=C3C)[nH]c2c1	-16.0%[44.1 µM]
COc1cccc(CN2C[C@@H](CO)[C@H](c3nc(C)no3)C2)c1OC	i

Screens as filed in PubChem.
